HP1b binding inh: blocks HP1-beta chromodomain binding to methylated histone tails | Potency, µM (series often up to 114 µM), inactives show at the top dose activity change, negative = inhibition, actives largely listed as inhibitors | hit rate 0.56% among 390,000 | AlphaScreen HP1-beta / biotin-H3K9me3 peptide binding | P83916 | AID 540317; also: nearly all actives have a fitted effect of over 70% in size
Target sequence (P83916 whole entry, looked up): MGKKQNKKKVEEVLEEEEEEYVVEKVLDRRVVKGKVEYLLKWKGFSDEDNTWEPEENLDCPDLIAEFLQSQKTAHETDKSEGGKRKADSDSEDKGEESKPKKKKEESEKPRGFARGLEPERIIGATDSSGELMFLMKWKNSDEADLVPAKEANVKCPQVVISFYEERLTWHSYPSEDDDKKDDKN
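Compound inhibition of the preformed complex between 50 nM HP1-beta and 50 nM biotinylated H3K9me3 peptide was read by AlphaScreen. Buffer was PBS pH 7.4 with 0.01% Tween-20. Incubations ran 30 min at room temperature, with 10 ug/mL donor/acceptor beads.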
12-LOX inh: inhibitors of human 12S-lipoxygenase ALOX12. P18054. purified 12hLO, xylenol orange hydroperoxide absorbance. Potency, µM (doses to about 108 µM), for the others: top-dose activity change, negative = inhibition, actives largely listed as inhibitors. hit rate 1.1% among 580,000. AID 1671190; also: % is scaled to controls: 0 for no effect and ±100 for the full control effect
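Purified human 12hLO at 150 nM in 25 mM Hepes, 0.01% Triton X-100, pH 7.0, preincubated 15 min at room temperature with compound. Reaction started with 40 uM arachidonic acid, 30 min at room temperature. Hydroperoxide measured by Fe-xylenol orange, 573/405 nm absorbance ratio.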
PLK1 PBD block: inhibitors of human PLK1 polo-box domain binding; P53350; Plk1 PBD binding of FITC phosphopeptide, fluorescence polarization; Potency, µM, for inactives: max response, negative = inhibition, hits mostly inhibitors; hit rate 2.8% among 360,000; AID 720504; also: series mostly up to about 57 µM; % is scaled to controls: 0 for no effect and ±100 for the full control effect; nearly all actives have a fitted effect of over 65% in size
G9a block: blocks human histone lysine methyltransferase G9a | G9a H3K9 monomethylation, AlphaScreen, 2 h | Potency, µM (series often up to 102 µM), for inactives: at the highest dose activity, negative = inhibition, usual class: inhibitors | hit rate 8.8% among 350,000 | Q96KQ7; also: % is scaled to controls: 0 for no effect and ±100 for the full control effect; nearly all actives have a fitted effect of over 75% in size
Target sequence (Q96KQ7 913-1193 limits assumed): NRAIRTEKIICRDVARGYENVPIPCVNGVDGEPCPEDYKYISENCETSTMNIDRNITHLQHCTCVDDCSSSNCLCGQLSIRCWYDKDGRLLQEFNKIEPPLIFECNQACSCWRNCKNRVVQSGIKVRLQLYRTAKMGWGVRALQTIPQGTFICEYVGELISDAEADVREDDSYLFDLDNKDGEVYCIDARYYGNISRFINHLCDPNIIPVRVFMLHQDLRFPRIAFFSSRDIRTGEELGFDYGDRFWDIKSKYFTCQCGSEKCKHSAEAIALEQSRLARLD
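Signal arises when biotinylated H3K9 peptide, once monomethylated, bridges streptavidin donor and antibody-captured acceptor beads. Enzyme at 20 nM was preincubated 15 min with test compounds; peptide 500 nM and SAM 20 uM then reacted for 2 h.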
JMJD2A Tudor inh: inhibitors of human JMJD2A Tudor domain; AlphaScreen JMJD2A-Tudor / H3K4me3 peptide binding; Potency, µM (series often up to 114 µM), without a hit: at the highest dose activity change, negative = inhibition, usual class: inhibitors; hit rate 4.4% among 390,000; also: % is scaled to controls: 0 for no effect and ±100 for the full control effect; nearly all actives have a fitted effect of over 50% in size
BAZ2B inh: inhibitors of human BAZ2B bromodomain. Potency, µM (highest dose often 114 µM), for inactives: at the highest dose activity change, negative = inhibition, most hits filed as inhibitors. AlphaScreen BAZ2B-H3K14Ac peptide displacement. Q9UIF8. hit rate 4.4% among 360,000; also: % is scaled to controls: 0 for no effect and ±100 for the full control effect; nearly all actives have a fitted effect of over 60% in size
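AlphaScreen luminescence quantifies BAZ2B engagement of H3K14Ac peptide; the protein and biotinylated peptide are both at 50 nM final, buffer PBS pH 7.4 with 0.01% Tween-20, all steps at room temperature.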
The depositor's hits bear a star; [ ] = another dose, or the depositor's remark. In the library only some 9% were active in any assay of this set; here they are far more common. Calls follow the shape of the dose curve; as a rule, active = well fitted curve in the direction sought with a large enough effect; inconclusive = small, poorly fitted or top-dose-only effect, or another doubt; inactive = no such curve, though single readings can be large; an effect the other way counts as inactive or inconclusive. Potency is read from the fitted curve at half-maximal effect.

What do the screens show for `CCOC(Cn1c(SCc2cc(C(C)=O)ccc2OC)nc2ccccc2c1=O)OCC`?
HP1b binding inh: 29%; 12-LOX inh: -16%; PLK1 PBD block: -10%; G9a block: 19%; JMJD2A Tudor inh: 1%; BAZ2B inh: 2%

What do the screens show for `COc1cc2c(cc1OC)-c1nnnn1C(C)(C)C2`?
HP1b binding inh: 39%; 12-LOX inh: 16%; PLK1 PBD block: -4%; G9a block: -1%[59 µM]; JMJD2A Tudor inh: -3%; BAZ2B inh: -1%

Results for O=C(CN1CCN(c2ccccc2O)CC1)Nc1ccc(S(=O)(=O)N2CCCCCC2)cc1 ?
HP1b binding inh: 2%; 12-LOX inh: -22%; PLK1 PBD block: -2%; G9a block: 45µM*; JMJD2A Tudor inh: -23%; BAZ2B inh: -6%

Results for Cc1cc(N2CCOCC2)ccc1/C=C1\SC(=O)N(C(C)C)C1=O ?
HP1b binding inh: 18%; 12-LOX inh: -13%; PLK1 PBD block: 4%; G9a block: 36%[12.7 µM]; JMJD2A Tudor inh: -12%; BAZ2B inh: -10%

Results for CCOc1cc(=O)n2c(c1C(=O)Nc1cccc(F)c1C)CCCC2 ?
12-LOX inh: 17%

How did Cc1ccc(Cn2c(=O)n(Cc3ccccc3Cl)c(=O)c3ccccc32)cc1 do in these assays?
HP1b binding inh: 7%; 12-LOX inh: 2%; G9a block: 4%[59 µM]; JMJD2A Tudor inh: -15%; BAZ2B inh: -2%

Results for CCN1CCN(c2ccc(NC(=O)c3ccc4c(c3)[nH]c(=O)n4Cc3ccc(F)cc3)cc2)CC1 ?
HP1b binding inh: -6%; 12-LOX inh: -21%; PLK1 PBD block: -3%; G9a block: 50µM*; JMJD2A Tudor inh: inconclusive; BAZ2B inh: inconclusive

Results for CC(C)[C@H](NS(=O)(=O)c1ccc2c(c1)OCCO2)C(=O)OCC(=O)Nc1cc(Cl)ccc1Cl ?
HP1b binding inh: inconclusive; 12-LOX inh: 8%; PLK1 PBD block: 30µM*; G9a block: -12%[59 µM]; JMJD2A Tudor inh: inconclusive; BAZ2B inh: -6%

How did OCCN1CCN(CC(O)COCCOc2ccc(Br)cc2)CC1 (stereo not given) do in these assays?
HP1b binding inh: inconclusive; 12-LOX inh: -4%; PLK1 PBD block: 11µM*; G9a block: -13%[59 µM]; JMJD2A Tudor inh: 18µM*; BAZ2B inh: 20%

What do the screens show for `COC(=O)c1cc(-c2ccc(S(=O)(=O)N3CCN(c4cc(Cl)ccc4C)CC3)s2)on1`?
12-LOX inh: -9%

How did CCCN1C(=O)/C(=C/c2ccc(C)o2)NC1=S do in these assays?
G9a block: 7.9µM*; BAZ2B inh: inconclusive

How did Cc1cc2nc3n(c(=O)c2n1CC(=O)Nc1ccc(Cl)cc1F)CCCC3 do in these assays?
12-LOX inh: 22µM*

How did CCCCc1c(C)nc2ccc(OC)cc2c1SCCC(=O)O do in these assays?
HP1b binding inh: -32%; 12-LOX inh: 45µM*; PLK1 PBD block: -24%; G9a block: 198%; JMJD2A Tudor inh: inconclusive; BAZ2B inh: 37%

What do the screens show for `O=C(NCCCN1CCOCC1)c1ccc2c(=O)n(Cc3ccc(Cl)cc3)c(=S)[nH]c2c1`?
HP1b binding inh: 54%; 12-LOX inh: -17%; PLK1 PBD block: -15%; G9a block: 7.1µM*; JMJD2A Tudor inh: -23%; BAZ2B inh: -35%

Results for COc1ccc(N2Cc3ccccc3C2=NC(=O)c2cccc([N+](=O)[O-])c2)cc1 ?
HP1b binding inh: 4%; 12-LOX inh: -17%; PLK1 PBD block: -7%; G9a block: 20µM*; JMJD2A Tudor inh: -22%; BAZ2B inh: inconclusive

Results for Oc1ccc(CCNc2c3ccccc3nc3ccccc23)cc1O ?
HP1b binding inh: 14%; 12-LOX inh: inconclusive; PLK1 PBD block: 27µM*; G9a block: -1%[0.501 µM]; JMJD2A Tudor inh: 28µM*; BAZ2B inh: inconclusive

Results for COc1ccccc1N1CCN(C2CCCN(C(=O)c3cc(C)oc3C)C2)CC1 (stereo not given) ?
HP1b binding inh: 10%; 12-LOX inh: 3%; PLK1 PBD block: -1%; G9a block: 21%; JMJD2A Tudor inh: -18%; BAZ2B inh: 8%

How did COc1ccc(-n2nc3c(N)n[nH]c3cc2=O)cc1 do in these assays?
HP1b binding inh: 30%; 12-LOX inh: -13%; PLK1 PBD block: -20%; G9a block: 50µM*; JMJD2A Tudor inh: -10%; BAZ2B inh: -17%

How did CC(C)=CCc1c(O)ccc(C(=O)Cc2ccccc2)c1O do in these assays?
HP1b binding inh: 79%; 12-LOX inh: inconclusive; PLK1 PBD block: -14%; G9a block: 3%[12.7 µM]; JMJD2A Tudor inh: -13%[11.4 µM]; BAZ2B inh: 17%

How did Cc1ccc(-c2csc3nc[nH]c(=O)c23)cc1 do in these assays?
HP1b binding inh: -6%; 12-LOX inh: -1%; PLK1 PBD block: -11%; G9a block: 15%; JMJD2A Tudor inh: -14%; BAZ2B inh: -17%

How did COc1cccc2c(=O)c(C(=O)NCCc3ccccc3)c[nH]c12 do in these assays?
HP1b binding inh: 16%; 12-LOX inh: -11%; PLK1 PBD block: 2%; JMJD2A Tudor inh: -22%

What do the screens show for `Cc1cccc(OC(C)C(=O)Nc2ccccc2C(=O)N2CCCCC2)c1` (stereo not given)?
HP1b binding inh: 16%[57 µM]; 12-LOX inh: -10%; PLK1 PBD block: -13%; G9a block: 35µM*; JMJD2A Tudor inh: -13%; BAZ2B inh: -7%

Results for Cc1c(Nc2scc(-c3ccccc3)[n+]2-c2ccccc2)c(=O)n(-c2ccccc2)n1C ?
HP1b binding inh: inconclusive; PLK1 PBD block: -13%; G9a block: 28µM*; JMJD2A Tudor inh: 56µM*; BAZ2B inh: 50µM*

How did O=C(CNC(=O)c1ccncc1)Nc1ccc(F)c(F)c1 do in these assays?
HP1b binding inh: 55%; 12-LOX inh: -3%; PLK1 PBD block: -8%; G9a block: 11%; JMJD2A Tudor inh: 36%; BAZ2B inh: -12%

How did CCOc1ccc2nc(NC(=O)CN3C(=O)NC4(CCCC4)C3=O)sc2c1 do in these assays?
HP1b binding inh: -1%; 12-LOX inh: 3%; PLK1 PBD block: -12%; G9a block: 50µM*; JMJD2A Tudor inh: -23%; BAZ2B inh: -2%

Results for CCN(CC)C(=O)C(NC(=O)c1cccs1)C1CCN(C(=O)c2cccc(F)c2)CC1 (stereo not given) ?
12-LOX inh: 12%

Results for COc1ccc(NC(=O)[C@H](C)NC(N)=O)cc1S(=O)(=O)Nc1cc(C)ccc1Br ?
HP1b binding inh: 8%; 12-LOX inh: -3%; PLK1 PBD block: -4%; G9a block: 28%[0.0925 µM]; JMJD2A Tudor inh: -14%; BAZ2B inh: inconclusive

What do the screens show for `CCOCCCn1c(=O)c2ccccc2n2c(=S)[nH]nc12`?
HP1b binding inh: -13%; 12-LOX inh: 4µM*; PLK1 PBD block: 5%; G9a block: 10µM*; JMJD2A Tudor inh: 4µM*; BAZ2B inh: -24%
